# Measured values reported in PubChem BioAssay (NCI).
# Where “and” joins values, the source holds several entries; their conditions need not be identical. Equal values may be shown once. The panel holds about 79,000 compounds, 15% with a hit somewhere; the sample as a whole holds those more often. Some structures have more than one record in an assay (separate samples or runs), and their calls can disagree. Calls of active or inactive are those of the source. Rule as the data show it: active = growth inhibition above about 70%; inactive = the rest.
# Tests used:
# [1] = NCI Yeast Anticancer Drug Screen. Data for the rad50 strain (AID 155);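 also: 0% = growth of vehicle-only cultures of the same strain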; conditions: S. cerevisiae rad50 strain growth inhibition; at 50.0 µM; stronger effect = higher value
# Method in brief: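 Relative growth inhibition (compound vs vehicle) was measured in yeast with a defined repair-gene alteration.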
# [2] = NCI Yeast Anticancer Drug Screen. Data for the mec2-1 strain (AID 157); conditions: S. cerevisiae mec2-1 strain, at 50.0 µM, stronger effect = higher value
# Method in brief: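 Yeast mec2-1 mutant treated with compound. Readout: growth inhibition vs vehicle controls.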
# [3] = NCI Yeast Anticancer Drug Screen. Data for the sgs1 mgt1 strain (AID 161);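 also: 0% = growth of cultures given vehicle only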; conditions: S. cerevisiae sgs1 mgt1 strain, at 50.0 µM, stronger effect = higher value
# Method in brief: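 Test agents were incubated with a DNA-repair-mutant yeast strain. Growth was then read and compared against vehicle-treated controls.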
# [4] = NCI Yeast Anticancer Drug Screen. Data for the cln2 rad14 strain (AID 165);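 also: 0% = growth equal to vehicle treated cultures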; conditions: S. cerevisiae cln2 rad14 strain, at 50.0 µM, stronger effect = higher value
# Method in brief: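 cln2 rad14 yeast strain; compound exposure; growth inhibition read vs vehicle controls.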
# [5] = NCI Yeast Anticancer Drug Screen. Data for the bub3 strain (AID 167); conditions: S. cerevisiae bub3 mutant strain, at 50.0 µM, stronger effect = higher value
# Method in brief: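 Screening used yeast with an engineered genetic alteration affecting cell cycle control. Compound-exposed cultures were compared with vehicle cultures, and reduced growth was taken as inhibition.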
# [6] = NCI Yeast Anticancer Drug Screen. Data for the mlh1 rad18 strain (AID 175); conditions: S. cerevisiae mlh1 rad18 strain growth inhibition; at 50.0 µM; stronger effect = higher value
# Method in brief: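 Yeast w/ defined DNA-repair lesions; compound exposure; growth vs vehicle controls → % inhibition.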
Compound,growth inhibition [1],growth inhibition [2],growth inhibition [3],growth inhibition [4],growth inhibition [5],growth inhibition [6]
O=C(O)C(Cl)(Cl)Cl,-0.6% (inactive),-22.6% (inactive),-15.8% (inactive),14.4% (inactive),-17.4% (inactive),21.1% (inactive)
CC(C)CC(N)C(=O)O (stereo not drawn),-6% (inactive) and -19.2% (inactive),-4.8% (inactive) and 9.15% (inactive),-3.25% (inactive) and -31.2% (inactive),-11.1% (inactive) and -34% (inactive),5.7% (inactive) and -8.45% (inactive),6.15% (inactive) and -40.9% (inactive)
CCOP(=O)(OCC)Oc1cc(C)c(Cl)c(C)c1,10.2% (inactive),-16.7% (inactive),4.15% (inactive),18.4% (inactive),16.9% (inactive),-8.35% (inactive)
Cc1cc(C=C2C(=O)NC(=S)NC2=O)c(C)n1-c1ccccc1,14.3% (inactive),-4.6% (inactive),17.7% (inactive),-43.3% (inactive),8.6% (inactive),5.15% (inactive)
CC(=O)Oc1ccc([As](=O)(O)O)cc1,5.55% (inactive),-7.75% (inactive),3.75% (inactive),-11.8% (inactive),10.4% (inactive),1.05% (inactive)
Oc1ccc2ccccc2c1N=Nc1ccccc1,-10.8% (inactive) and 10.3% (inactive),-6.5% (inactive) and -18.8% (inactive),-12.6% (inactive) and -7.95% (inactive),-21.9% (inactive) and -9.7% (inactive),0.9% (inactive) and -18.4% (inactive),3.1% (inactive) and 2.3% (inactive)
CC(C)(O)C1=CC23CC(C)(C(=O)O)C4CCCCC4(C)C2CC1OO3 (stereo not drawn),21.4% (inactive),-7.3% (inactive),32% (inactive),11.4% (inactive),-10.3% (inactive),25.4% (inactive)
CN(C)c1ccc(C(=O)CCCN2CCC3(CC2)C(=O)NCN3c2ccccc2)cc1,-13.9% (inactive),8.95% (inactive),5.9% (inactive),-40.8% (inactive),-1.05% (inactive),-11.5% (inactive)
CC[N+](CC)(CC)CC,-16.7% (inactive) and -6.2% (inactive),2.1% (inactive) and -17.7% (inactive),6.6% (inactive) and -1.6% (inactive),-10.4% (inactive) and 2.05% (inactive),0.8% (inactive) and -1.3% (inactive),-15.8% (inactive) and -4.9% (inactive)
CC1=C(C)C(=O)C(C)=C(C)C1=O,25.2% (inactive),8.7% (inactive),-9.6% (inactive),-10.7% (inactive),5.15% (inactive),13.2% (inactive)
CC(C)CCC1(CC[N+](C)(C)C)C(=O)NC(=O)NC1=O,5.95% (inactive),-9.85% (inactive),6.15% (inactive),-29.2% (inactive),10.7% (inactive),-7.05% (inactive)
CC([NH-])C[NH-].[Na+].[O]=[Co][O-] (stereo not drawn),8.4% (inactive),11.9% (inactive),24.5% (inactive),-21.6% (inactive),-0.25% (inactive),10.3% (inactive)
O=C(OCc1nc2ccccn2c1[N+](=O)[O-])N(CCCl)CCCl,-42.6% (inactive),-21.5% (inactive),-35.6% (inactive),-10.8% (inactive),16.9% (inactive),-46% (inactive)
CCc1ccc(CCN2CCCCC2)nc1,-24.6% (inactive),-21.4% (inactive),-21.4% (inactive),6.75% (inactive),-15.5% (inactive),-1.6% (inactive)
ClCCCBr,29.2% (inactive),-7.35% (inactive),-10.8% (inactive),13.3% (inactive),24.4% (inactive),21.9% (inactive)
[Cl][Hg][c]1ccccc1N=Nc1ccccc1I,99.2% (active),98.8% (active),99.2% (active),98.8% (active),99.3% (active),99.2% (active)
N#Cc1cccc([N+](=O)[O-])c1,-17.7% (inactive),0.3% (inactive),-26.6% (inactive),30.8% (inactive),-9.7% (inactive),-18.9% (inactive)
CCCCC[N+]1=Cc2cc(O)c(O)cc2CC1,-11.1% (inactive),-5.7% (inactive),1.75% (inactive),-24.9% (inactive),-12.4% (inactive),-21.7% (inactive)
O=C(C(Cl)Cl)N1CCCCC1,-5.2% (inactive),-0.3% (inactive),-5.5% (inactive),4.65% (inactive),0% (inactive),39.9% (inactive)
[Cl][Sn]([Cl])([c]1ccccc1)[c]1ccccc1.c1ccncc1,96.8% (active),98.8% (active),98.8% (active),97.5% (active),98.1% (active),97.7% (active)
O=C(CC(=O)C(=O)Nc1ccccc1)CC(c1ccccc1)c1c(O)c2ccccc2oc1=O (stereo not drawn),9% (inactive),5.3% (inactive),26.4% (inactive),12.6% (inactive),1.4% (inactive),18.5% (inactive)
c1cc2c(cc1C1OCC3C(c4ccc5c(c4)OCO5)OCC13)OCO2 (stereo not drawn),75.1% (active) and 30.8% (inactive),74.6% (active) and -0.05% (inactive),82.5% (active) and 57.4% (inactive),44.4% (inactive) and 34.4% (inactive),81.5% (active) and 54.3% (inactive),67% (inactive) and 31.7% (inactive)

Compound,growth inhibition [1],growth inhibition [2],growth inhibition [3],growth inhibition [4],growth inhibition [5],growth inhibition [6]
O=C1NC2(CCCCC2)C(=O)N1CCCCN(CCCl)CCCl,1% (inactive),9.8% (inactive),9.2% (inactive),5.2% (inactive),21.4% (inactive),-5.85% (inactive)
Oc1c(Cl)cc(Cl)cc1C1N(Cc2ccc(N(CCCl)CCCl)cc2)CCCN1Cc1ccc(N(CCCl)CCCl)cc1,8.75% (inactive),17.2% (inactive),23.4% (inactive),-3.25% (inactive),3.7% (inactive),41.5% (inactive)
CC(O)C[As](=O)(O)c1ccccc1Cl (stereo not drawn),2.85% (inactive),25.5% (inactive),-17.3% (inactive),-2.55% (inactive),14.4% (inactive),-16.6% (inactive)
CCC(Br)C(=O)O (stereo not drawn),26.6% (inactive),-4.3% (inactive),-0.3% (inactive),-22.5% (inactive),24.4% (inactive),24.8% (inactive)
CC1(O)CCC(O)CC1CC(=O)O (stereo not drawn),11.8% (inactive),8.5% (inactive),9.45% (inactive),22.1% (inactive),-0.15% (inactive),11.4% (inactive)
CC(C)CC1N=C(N(C)N=O)OP1(=O)NNc1ncccn1 (stereo not drawn),-5.5% (inactive),-14.9% (inactive),-15.4% (inactive),6.65% (inactive),13.8% (inactive),13.9% (inactive)
CC(C)(C)c1ccc(OP(=O)(Oc2ccccc2)Oc2ccccc2)cc1,15.9% (inactive),0.05% (inactive),-8.15% (inactive),-30.9% (inactive),24.1% (inactive),33.9% (inactive)
CCCCN=C=S,45.7% (inactive),-11.7% (inactive),21.8% (inactive),5.15% (inactive),-3.8% (inactive),19% (inactive)
CC(C)CCC(=O)OC1CCC2(C)C(=CCC3C4CCC(=O)C4(C)CCC32)C1 (stereo not drawn),3.35% (inactive),12.1% (inactive),5.35% (inactive),-18.7% (inactive),-1.9% (inactive),13.2% (inactive)
C=CC(=O)NCNC(=O)C=C,21.9% (inactive) and 5.15% (inactive),19.3% (inactive) and 1.85% (inactive),8.75% (inactive) and -4.05% (inactive),10.6% (inactive) and 4.3% (inactive),5.25% (inactive) and -11.3% (inactive),-15.8% (inactive) and -2.9% (inactive)
CCCN1CCC2(CC1)COCc1ccccc12,30.8% (inactive),26.9% (inactive),28.4% (inactive),12.6% (inactive),15.1% (inactive),34.8% (inactive)
O=C([O-])CC(=O)[O-].[Cu+2].[OH3+].[OH3+],24.9% (inactive),11.2% (inactive),12.2% (inactive),-19.6% (inactive),-9.35% (inactive),6.1% (inactive)
COCC1OC(OC2C3=C(C(C)C)CCC3(C)/C=C3\C(CCC3(O)COC)C(C)C2O)C(O)C2OC3OC12OC3(C)C1CO1 (stereo not drawn),28.1% (inactive),7.75% (inactive),21% (inactive),35.2% (inactive),31.6% (inactive),-78% (inactive)
C1CN([PH+](N2CC2)N2CC2)CCO1.[C-]#[O+].[C-]#[O+].[C-]#[O+].[C-]#[O+].[C-]#[O+].[Mo],-17.9% (inactive),-1.7% (inactive),-7.3% (inactive),-31.4% (inactive),3.9% (inactive),3.95% (inactive)
O=[As](O)(O)Cc1cccc(F)c1,-3.8% (inactive),-7.8% (inactive),-6.65% (inactive),-46.5% (inactive),2.1% (inactive),-8.35% (inactive)
CC[n+]1cccc2ccccc21,-0.45% (inactive) and 56.5% (inactive),-6.7% (inactive) and 60.2% (inactive),-6.7% (inactive) and 73.5% (active),-11.2% (inactive) and 5.65% (inactive),-4.9% (inactive) and 20.5% (inactive),-25.2% (inactive) and 66.7% (inactive)
Cn1c(=O)n(C)c(=O)n(C)c1=O,3.8% (inactive),6.65% (inactive),-5.2% (inactive),-1.55% (inactive),14.6% (inactive),-12.6% (inactive)
CCCN(CCC)c1c([N+](=O)[O-])cc(C(=O)N(CC)CC)cc1[N+](=O)[O-],40.6% (inactive),29.8% (inactive),37.4% (inactive),13.8% (inactive),34.1% (inactive),11.3% (inactive)
Cc1sc2cccc[n+]2c1C,5.85% (inactive),-12.9% (inactive),-8.95% (inactive),-8.95% (inactive),-3.4% (inactive),-14.4% (inactive)
Cc1ccc(NC(=O)C(=O)C2C(=O)NC(=O)NC2=O)cc1C,-4.9% (inactive),-14.3% (inactive),-34.6% (inactive),3.85% (inactive),-19.9% (inactive),-23.2% (inactive)
CCN1C(=O)NC(=O)C(CC)(N2CCCCC2)C1=O (stereo not drawn),10.7% (inactive),7.95% (inactive),5% (inactive),15% (inactive),2.55% (inactive),25.4% (inactive)
